High-throughput results as filed in PubChem.
Pf growth 48h: P. falciparum growth inhibition at 48 hours (one generation); Potency, µM (series often up to 28.7 µM), for inactives: top-dose activity change, negative = inhibition, actives largely listed as inhibitors; 5.9% of 310,000 active; P. falciparum luciferase growth in erythrocytes, 48 h; note: potency is the fitted concentration of half-maximal effect
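Growth was read as firefly luciferase luminescence after a 48 h, 37 C, 5% CO2 exposure of compounds to reporter-bearing P. falciparum cultures (0.1% parasitemia, 2% hematocrit final) in Albumax-supplemented RPMI 1640.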
MARV entry inh: Marburg virus entry inhibition; Marburg virus pseudotyped entry inhibition, cell reporter; Potency, µM (doses to about 37.8 µM), without a hit: top-dose activity change, negative = inhibition, actives largely listed as inhibitors; 1.8% of 300,000 active; AID 540276; calls by dose curve; tested in HEK293 cells; note: potency is the fitted concentration of half-maximal effect
HCV inh: HCV inhibition; Huh7.5.1 HCVcc-Cre infection, luciferase reporter, 44 h; Potency, µM (top dose mostly 41.8 µM), for inactives: at the top dose activity change, negative = inhibition, most hits filed as inhibitors; 3.4% of 340,000 active; note: potency is the fitted concentration of half-maximal effect
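Whole-lifecycle infectious HCVcc-Cre system; cells 1,000/well, compound then virus (~0.5 moi) added 4 h after plating, 44 h culture. Luciferase read 15 sec following 15 min substrate incubation, room temp.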
HCMV inh: inhibitors of human cytomegalovirus | HFF cells, HCMV-luciferase reporter, 72 h; hits give low values | 4.5% of 410,000 active | activity change, negative = inhibition, % at 57.5 µM; in the data active = activity change below about -60%; inconclusive = no clear call, values can overlap the other calls; inactive = above about -39%
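Compounds were evaluated in HFFs infected with an HCMV luciferase reporter virus (MOI 1 PFU/cell). Luciferase in lysates collected 72 h post infection served as the replication measure.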
LASV entry inh: blocks Lassa virus binding to or entry into cells; Lassa virus pseudotype entry inhibition, cell reporter; Potency, µM (highest dose often 37.9 µM), inactives show at the top dose activity change, negative = inhibition, actives largely listed as inhibitors; 1.2% of 300,000 active; calls by dose curve; tested in HEK293 cells; note: potency is the fitted concentration of half-maximal effect; nearly all actives have a fitted effect of over 50% in size
Pf growth 96h: P. falciparum growth inhibition at 96 hours | P. falciparum luciferase reporter growth, 96 h | Potency, µM (highest dose often 28.7 µM), inactives show at the top dose activity change, negative = inhibition, hits mostly inhibitors | 6.9% of 320,000 active; note: potency is the fitted concentration of half-maximal effect
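Plates of compound plus infected erythrocytes (2% hematocrit, 0.05% parasitemia final) incubate 96 hours, 37 C, 5% CO2. Detection reagent added; reduced luminescence from the parasites' luciferase reporter flags inhibition.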
* marks the source's active call; other numbers are inactive results; i = inactive; u = inconclusive; x = not tested or not shown; [ ] = remark or other dose. Rows were chosen to be rich in hits. Some 14% of all compounds tested hit in one or more screens of this group. Unless noted, calls come from the whole dose curve; as a rule, active = well fitted inhibition curve with a large enough effect; inconclusive = small, poorly fitted or top-dose-only effect, or another doubt; inactive = no such curve, though single readings can be large or run the other way. % is set by controls: 0 for no effect and ±100 for the full control effect.

SMILES	Pf growth 48h	MARV entry inh	HCV inh	HCMV inh	LASV entry inh	Pf growth 96h
O=C1N=C(N2CCCCC2)S/C1=C\c1ccccc1F	-1%	u	-23%	14	-26%	u
O=C(NCc1ccccc1F)C1CCN(Cc2cc3ccccc3n2Cc2cccc(Cl)c2)CC1	x	x	x	2	u	x
O=C(Cc1csc(Nc2nc(=S)[nH]c3ccccc23)n1)NCc1ccccc1Cl	-27%	u	11µM*	-4	u	u
COC(=O)C[C@@H]1C[C@@H]2c3cc(NC(=O)NC4CCCCC4)ccc3O[C@@H]2[C@H](CO)O1	x	x	x	5	x	x
O=C(Nc1ccc(F)c(F)c1)c1oc2ccccc2c1NC(=O)C1CCCO1 (stereo unspecified)	15%	1%[46.1 µM]	-14%	-65*	0%	u
COc1cc2[nH]c(=O)n(CCCC(=O)NCc3ccccc3Cl)c(=O)c2cc1OC	x	-5%[46.1 µM]	x	-1	-28%[46.1 µM]	x
CCOCCCN(Cc1ccco1)S(=O)(=O)c1cc2c(cc1Cl)NC(=O)CO2	x	x	x	0	-13%[46.1 µM]	x
CCN(CC)c1cc(C)c2cc(NC(=O)/C=C/c3ccccc3Cl)ccc2n1	x	-20%[46.1 µM]	x	-107*	-18%[46.1 µM]	x
CCCSc1nnc(NC(=O)Nc2ccc(C)cc2)s1	26%	u	-4%	u	8%[46.1 µM]	u
CC(C)N(Cc1nc(-c2ccccc2)no1)C(=O)c1ccc([N+](=O)[O-])cc1	5%	x	22µM*	10	x	13%
O=[N+]([O-])c1ccc(Cl)c(/C=N/n2c(-c3ccncc3)n[nH]c2=S)c1	-9%	18%[46.1 µM]	14%	-67*	2%	-4%
Nc1cc2nc3ccccc3oc-2cc1=O	4.7µM*	x	0%	-91*	x	4.7µM*
CN(C)CCN1C(=O)c2oc3ccccc3c(=O)c2C1c1cccc(Br)c1 (stereo unspecified)	u	-29%	14%	-21	-3%	u
Cc1c(Cl)cccc1NC(=S)NCCc1ccc(Cl)cc1	u	u	10µM*	-86*	u	u
CCOc1ccc(NC(=O)COC(=O)CN2CCCCCC2=O)cc1	x	u	2%	30	u	x
COc1ccc(Sc2nnc(-c3ccccc3)cc2C#N)cc1	x	0%	2%	-10	-8%	u
O=C1CCCN1c1ccc(N2CCCC2=O)cc1	14%	x	11%	27	x	2.1µM*
OCCN1CCN(CCCN2c3ccccc3C=Cc3ccccc32)CC1	6.7µM*	7.9µM*	x	-24	u	6µM*
CCC(=O)Nc1nonc1-c1nc2ccccc2n1Cc1cccc2ccccc12	u	u	u	-104*	u	5.2µM*
Cc1cccc(CCN2C(Nc3ccccc3)=NC[C@@H]2CC(C)C)c1	10µM*	x	2.8µM*	u	x	u
CC(C)(C)c1ccc(CN(Cc2ccco2)Cc2nnnn2C2CCCC2)cc1	9.3µM*	u	u	6	u	5.2µM*
CCc1ccc(CSc2nc(-c3ccccc3OC)nc3c2Cc2c(CO)cnc(C)c2O3)cc1	x	x	x	30	0%[46.1 µM]	x
CCc1ccc2nc(N(Cc3cccnc3)C(=O)c3cccs3)sc2c1	x	x	x	-61*	-3%[46.1 µM]	x
Cn1c(=O)c2c(nc(N3CCN(Cc4ccccc4)CC3)n2CCCc2ccccc2)n(C)c1=O	3.7µM*	u	u	-12	u	6.6µM*
Cc1ccc(C)c(NS(=O)(=O)c2ccc(NC(=O)c3ccco3)cc2)c1	10µM*	-25%	-25%	-26	u	12µM*
SMILES	Pf growth 48h	MARV entry inh	HCV inh	HCMV inh	LASV entry inh	Pf growth 96h
CS(=O)(=O)c1ccc(S(=O)CC(=O)Oc2ccc(Cl)cc2)c([N+](=O)[O-])c1 (stereo unspecified)	u	11µM*	u	x	u	-11%
CCCCn1cnc2cc(NC(=O)c3cc(OC)c(OC)c(OC)c3)ccc21	x	4%[46.1 µM]	x	88	15%[46.1 µM]	x
O=C(OCn1ncc(Br)c(Br)c1=O)c1ccc(F)cc1	x	5.6µM*	u	x	13µM*	u
O=C(CSc1nnc(-c2ccccc2)c(-c2ccccc2)n1)Nc1ccccc1Cl	x	x	x	-28	-5%[46.1 µM]	x
Cc1nc(-c2ccc(NC(=O)C(C)(C)C)cc2)c(-c2ccccc2)o1	x	u	u	-27	-23%	4.1µM*
O=C(c1ccco1)N1CCN(C(=O)c2cnn(-c3ccc(F)cc3)c2-n2cccc2)CC1	x	x	x	20	x	x
CC1(CCc2ccc3c(c2)OCO3)NC(=O)c2ccccc2N1 (stereo unspecified)	-13%	-19%	24%	19	4%	-1%
COc1ccc(/C=N/Nc2nc(N3CCCC3)nc(N3CCCC3)n2)cc1O	0%	u	u	-24	-6%	-5%
O=C1c2ccccc2CCC12N=NCC2c1ccc(Cl)cc1 (stereo unspecified)	10µM*	5%	-17%	8	13%	u
COC(=O)C(c1ccccc1)N(Cc1cccc(CN(C(C(=O)OC)c2ccccc2)S(C)(=O)=O)c1)S(C)(=O)=O (stereo unspecified)	8.3µM*	x	u	-4	x	10µM*
OC(CN1CCOCC1)Cn1cnc2ccccc21 (stereo unspecified)	3%	u	17%	39	8%[46.1 µM]	i
Cc1cccc(N2CCN(C(=O)c3cc4ccc5cccnc5c4[nH]3)CC2)c1C	x	x	x	2	3%[46.1 µM]	x
CC(C)C[C@@H]1COc2cc(NCCO)ccc2S(=O)(=O)N1	x	x	x	-7	x	x
COCCNC(=O)c1cc(-c2ccccc2)sc1N	x	x	x	-18	x	x
COc1ccc(C(C(=O)NC2CCCCC2)N(C(=O)c2ccco2)c2ccccc2C(C)=O)cc1OC (stereo unspecified)	u	-9%[46.1 µM]	-6%	7	x	14%
CN1C[C@@H]2C[C@H]1CN2c1cc2c(cc1F)c(=O)c(C(=O)O)cn2C1CC1	5.4µM*	x	x	13	x	0.85µM*
Cc1cccc(CC(=O)N2CCC(n3nccc3NC(=O)C3CC3)CC2)c1	0%	6%	x	5	-2%	-37%
O=C(NCCc1ccc(F)cc1)c1cccc(NC(=O)c2ccccc2)c1	-12%	x	22µM*	-8	x	u
COc1ccccc1/C=C/C(=O)OCC(=O)N1CCN(S(=O)(=O)c2ccc(C)cc2C)CC1	u	u	u	-14	u	-31%
CSc1ccc(CN(C)CC(=O)NCc2ccccc2)cc1	19%	-1%[46.1 µM]	-11%	-63*	u	-2%
O=C(Nc1ccc2oc(-c3cccnc3)nc2c1)c1ccc([N+](=O)[O-])o1	u	u	2.5µM*	-12	u	u
CSc1cccc(CN2CCCC(C(=O)Nc3cccc(-n4cccn4)c3)C2)c1 (stereo unspecified)	8%	-29%	u	-5	-15%	-5%
O=C(Cn1ncc(Cl)c(Cl)c1=O)N1CCOCC1	u	u	u	-99*	u	u
O=C(NN1CCOCC1)c1cc(-c2ccc(Br)cc2)nc2ccccc12	11%	12%	11%	-60*	0%	35%
